Experimental data as given in PubChem BioAssay.
The list shows a part of the results. Rule as the data show it, unless noted: active = inhibition above about 14%; inactive = the rest.

What was measured:
[1] = system: HIV-1 integrase (multimerization); assay: HIV-1 IN multimer formation enhancers, counter-screen for LEDGF/p75 integration inhibitor project, biochemical, TR-FRET (AID 1053131; in the data active = activation above about 8.9%); details: TR-FRET HIV-1 integrase multimerization, at 7.7 µM, stronger effect = higher value
[2] = TR-FRET optical interference artefacts, confirmation, artefact control for LEDGF/p75-dependent integration inhibitor project, biochemical, HIV-1 IN multimerization (AID 1053135;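 active = inhibition above the mean over all tested compounds plus 3 SD, which no compound reached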;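 also: 0% = integrase with antibodies and DMSO and 100% = antibodies without integrase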); details: TR-FRET optical interference counterscreen, at 7.7 µM, stronger effect = higher value
[3] = system: HIV-1 integrase / human LEDGF/p75 complex; assay: inhibitors of HIV-1 IN-LEDGF/p75 DNA integration, confirmation, biochemical, TR-FRET (AID 1053136); details: TR-FRET LEDGF/p75-dependent HIV-1 integration, at 3.7 µM, stronger effect = higher value

CN(Cc1ccc(F)cc1)C(=O)CN1C(=O)c2ccccc2S1(=O)=O
inactive: activation [1] -1.2% | inhibition [2] 4.33% | inhibition [3] -12.2%

CCOc1cccc(=O)c2c(C)n(CC3CCCO3)c(C)c12 (stereo not given)
inactive: activation [1] 2.93% | inhibition [2] -10.4% | inhibition [3] 4.91%

Cc1cc(Oc2ccc(Cl)cc2)nc(SCC(=O)c2ccccc2)n1
inactive: activation [1] -0.31% | inhibition [2] 1.56% | inhibition [3] -0.68%

CCCCNC(=O)OC1CC2CC1[C@H]1CCCCN1C2=O (stereo not given in full)
inactive: activation [1] -0.71% | inhibition [2] 3.63% | inhibition [3] -1.12%

CCOC(=O)c1ccc(NC(=O)CSc2ncccn2)cc1
inactive: activation [1] -0.25% | inhibition [2] 1.28% | inhibition [3] -6.96%

Cc1cc(=O)oc2c3c(cc(OCC(=O)N[C@H](C(=O)O)c4ccccc4)c12)OC(C)(C)CC3
inactive: activation [1] -0.04% | inhibition [2] 0.3% | inhibition [3] -1.12%

Cc1ccc(C(=O)OC(C)CN2CCOCC2)cc1 (stereo not given)
inactive: activation [1] 0.25% | inhibition [2] -1.23% | inhibition [3] -2.32%

O=C(c1cccc(C(F)(F)F)c1)N1CC[C@H]2[C@H](CCCN2Cc2cc(F)cc(F)c2)C1
inactive: activation [1] 0.05% | inhibition [2] -0.14% | inhibition [3] -8.63%

CCc1cc2c(SCC(=O)Nc3ncc(Cl)c(C)c3Cl)ncnc2s1
inactive: activation [1] -0.15% | inhibition [2] 0.78% | inhibition [3] 0.88%

CC(=O)c1nc2ccccc2n1Cc1ccccc1
inactive: activation [1] -0.46% | inhibition [2] 2.34% | inhibition [3] -4.4%
